ChEMBL document CHEMBL3988442, “University of Dundee, Small-Polar-MMV Screening Library” (2021)
The whole screen tested about 48,000 compounds, of which about 13,000 (27%) showed an effect of 50% or more. The list shows a part of the results.

Tested on: Wolbachia pipientis
Assay: Anti-Wolbachia Cell-Based Screen
Type: functional
Design: scale not given: in the data most compounds retested in dose-response had high values
Settings: 5 µM

SMILES	Percent Effect
Cc1ccoc1C(=O)N1CC[C@@H]2O[C@@H](C)C[C@H]2C1	0.7135%
CCC(=O)N1CCc2[nH]cnc2C12CCN(C1CCOCC1)CC2	-8.971%
Cc1nc(C)n(CC2CCCCN2CC(=O)Nc2ccncc2)n1 (stereo not drawn)	-2.552%
Cc1nn(C)cc1CN1CCC(C2Nc3ccccc3S(=O)(=O)N2)CC1 (stereo not drawn)	-11.33%
CCc1cnc(NCCS(=O)(=O)N(C)C)nc1	-13.3%
Cc1cccc(COC[C@H]2CC[C@H]3[C@H](CCN3Cc3ccco3)O2)n1	105.2%
COc1cc2cc(C)c(SCCN3CCCCC3)nc2cc1OC.Cl	107.6%
CS(=O)(=O)CC1CCCN(c2ncnc3c2Cc2ccccc2OC3)C1 (stereo not drawn)	8.787%
CC(=O)c1cccc(-c2nc3c([nH]2)CCNC3)c1F	-6.254%
Cc1cnn(CCNCc2ccc(OCc3csc(C)n3)cc2)c1	-5.1%
N#CCCN(CCC#N)C(=O)COC1CCCCC1	-15.39%
CC(C)NC(=O)[C@@H]1C[C@@H]2CCN(Cc3ccoc3)C[C@H]2O1.O=C(O)C(F)(F)F	74.8%
Cc1cc(N(C)C)nc(N(C)Cc2csc(C)n2)n1	-1.887%
Cn1cc(C2(C)CN(Cc3ccc(O)c(Cl)c3)CCO2)cn1 (stereo not drawn)	-11.09%
CCSCc1ccnc(NC(=O)C2CCCO2)c1 (stereo not drawn)	2.987%
CC(C)(C)c1nc(CN2CCC(c3nc4cc(Cl)ccc4o3)CC2)no1	-20.96%
O=C(CC1CC1)NC[C@]12COC[C@H]1CN(c1ncc(F)cn1)C2.O=C(O)C(F)(F)F	-10.91%
CC[C@@H](CO)NC(=O)c1cc(COc2ccc(OC)cc2Cl)[nH]n1	-9.741%
CC(C)C(C)NC(=O)Nc1cccn(C)c1=O (stereo not drawn)	14.72%
Cc1cc(CNC(=O)Nc2cc(F)cc(N3CCCC3)c2)no1	-57.71%
Cn1nc(C#N)c2c1CN(C(=O)c1cccnc1)CCC2.O=C(O)C(F)(F)F	29.43%
c1ccc(Oc2ccc(CNCC3CNc4ccnn4C3)cn2)cc1 (stereo not drawn)	117.1%
Cc1cc(CS(=O)(=O)CC(=O)N2c3ccccc3CC2C)no1 (stereo not drawn)	4.378%
CN(Cc1nc(N2CCCC2)ncc1-c1ccncc1)C(=O)C(C)(C)C.Cl	94.15%
Cc1nnc(CN2CCCC2c2ccc3c(c2)OCCO3)n1C (stereo not drawn)	15.49%
CCN(Cc1ccc(OC)c(F)c1)Cc1nc2c(cnn2C)c(=O)[nH]1	142.5%
CN1CC(=O)N(c2ccsc2)CC12CCN(Cc1nccn1C)C2 (stereo not drawn)	2.996%

SMILES	Percent Effect
O=C(c1ccc(-n2cnnc2)cc1Cl)N1CCCC2(CCNC2)C1 (stereo not drawn)	-4.992%
CNc1ccnc(N2CC[C@@](O)(C3CCOCC3)[C@H](C)C2)n1	0.6002%
NC(=O)C1(CCCc2ccncc2)CCCN1 (stereo not drawn)	96.03%
O=S(=O)(c1ccccc1)N1CCCN(CCCn2ccnc2)CC1	1.416%
COc1cccc([C@H]2CN(C(=O)c3cc(C)on3)C[C@@H]2N)c1	-12.5%
Cc1nn(CCn2ccnc2-c2cc3n(n2)CCCNC3)c(C)c1Cl	1.548%
CC(C)(O)CCc1cccc(C(=O)N2CCC[C@H]2C(N)=O)c1	102.3%
Cl.c1cnc2c(c1)cc([C@H]1CCCO1)n2CCN1CCCCC1	-14.33%
CC(C)c1nc(C(=O)N2CCCC(n3cncn3)C2)c[nH]1 (stereo not drawn)	7.683%
COCc1cncc2c1CCN(C(=O)c1ccoc1C)C2	-16.93%
CCn1ccnc1CN(C)C1CCCN(CCCc2ccccc2)C1 (stereo not drawn)	28.9%
O=C([C@@H]1Cc2[nH]cnc2CN1CC1CC1)N1CCCC1	2.393%
Cc1cnc(CC2COCCN(Cc3nccn3C)C2)cn1 (stereo not drawn)	117.2%
Cc1ccnc(OC[C@@]23CCO[C@@H]2CCN(S(C)(=O)=O)C3)n1	3.207%
Cc1cc(NCC(=O)N(C)Cc2cccs2)c(C(N)=O)cc1F	8.297%
Cc1ccc(C(=O)N(C)CC(=O)N2CCCC2)c(C)c1	-3.926%
Cc1cc(C)c2nc(CN[C@H]3CCCNC3)cc(O)c2c1	1.45%
CCN(CC)Cc1cc(C(=O)N2CCC3(CCN(C)CC3)C2)c(C)o1	8.973%
COC(=O)c1ccccc1NC(=O)c1c(C)cn(C)c1CC(=O)O	101.4%
CC(=O)N1CCN(Cc2coc(-c3cccc(F)c3)n2)CC1	97.72%
CCn1cc(CN(C)S(=O)(=O)N2CCCC2c2ccco2)cn1 (stereo not drawn)	-4.974%
CCc1nc(CNCC2(C(N)=O)CCOCC2)cs1	1.973%
CCOCCCNc1nc(O)cc(C2CC(=O)N(C)C2)n1 (stereo not drawn)	-9.932%
O=C(NCCC(O)c1ccco1)c1ccccc1Br (stereo not drawn)	14.27%
CN1CCN(C(=O)c2cc[nH]c(=O)c2)Cc2ccccc21	113.6%
Clc1snnc1CN1CCOC(CNc2cccnn2)C1 (stereo not drawn)	-2.392%
